Laboratory results: PubChem BioAssay (EPA / NIEHS)
“And” between values parts separate entries of the source, which are not always exact repeats. Identical values can stand only once. Inconclusive results are not listed. The source holds several records for some structures; these can differ, active in one and inactive in another. The source made the active and inactive calls. How the source made its calls: active means hit-call score of the fitted dose curve at least 0.9, where 1 is the maximum; inconclusive means response in the unintended direction; inactive means score below 0.9.

test: ACEA_AR_antagonist_AUC_viability: ACEA Biosciences xCELLigence Real-Time Cell Analysis on Androgen Receptor Antagonism for Viability (AID 2283776);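 further: 22Rv1 human prostate cancer cells growing on impedance electrode plates; area under impedance growth curve at 80 h after dosing as viability; hits lower the growth signal relative to DMSO meaning cytotoxicity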
Method in brief: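 Impedance read-out (RT-CES): area under growth curve at 80 h post-dose, loss of signal scored vs DMSO baseline. 22Rv1 cells; 8-pt 1:4 series, top 100 uM final, ≤0.5% DMSO; biological duplicate.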

**Q.** With [O-][Cl+2]([O-])O as the compound, how does the outcome read?
**A.** inactive

**Q.** With CCCCCCCCc1ccc(O)cc1 as the compound, how does the AC50 read?
**A.** 28.9 µM (active)

**Q.** Which outcome does the source give for Cc1ccccc1N here?
**A.** inactive

**Q.** With CC(C)(c1ccc(OCC2CO2)cc1)c1ccc(OCC2CO2)cc1 (centres undefined) as the compound, how does the outcome read?
**A.** inactive

**Q.** For C=CCc1ccc(OC)cc1, which outcome is on record?
**A.** inactive

**Q.** For c1cc[c]([Hg][c]2ccccc2)cc1, which AC50 is on record?
**A.** 16.6 µM (active)

**Q.** With C[C@@H]1C[C@@H]([C@H](O)CC2CC(=O)NC(=O)C2)C(=O)[C@@H](C)C1 as the compound, how does the AC50 read?
**A.** 1.35 µM (active)

**Q.** With CCN1CCC2(CC1)COc1cc3c(cc12)N(C(=O)c1ccc(-c2ccc(-c4nnc(C)o4)cc2C)cc1)CC3 as the compound, how does the AC50 read?
**A.** 10.4 µM (active)

**Q.** For O=C1C(Cl)=C(Cl)C(=O)c2ccccc21, which outcome is on record?
**A.** inactive

**Q.** For CCC1(c2ccc(N)cc2)CCC(=O)NC1=O (centres undefined), which outcome is on record?
**A.** inactive

**Q.** For CC(=O)c1cc(C(C)(C)C)cc2c1CCC2(C)C, which outcome is on record?
**A.** inactive

**Q.** Which AC50 does the source give for CC(C)C1CCC(Cc2ccc(Cl)cc2)C1(O)Cn1cncn1 (centres undefined) here?
**A.** 4.94 µM (active)

**Q.** Which outcome does the source give for O=C(O)C(Cl)(Cl)Cl here?
**A.** inactive

test: ACEA_ER_AUC_viability: ACEA Biosciences xCELLigence Real-Time Cell Analysis on Estrogen Receptor Agonism for Viability (AID 2283782);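 further: continuous compound exposure with impedance area under curve over 80 h; hit means loss of impedance signal meaning reduced cell growth or viability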
Method in brief: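 T-47D human breast cells in phenol red-free RPMI1640 with 10% charcoal-stripped FBS were dosed with an 8-point 1:4 dilution series from 100 uM top final concentration, in duplicate. Impedance-based growth was followed for 80 h; AUC analysed versus DMSO.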

**Q.** For NC(=O)O, which outcome is on record?
**A.** inactive

**Q.** For ClCCBr, which outcome is on record?
**A.** inactive

**Q.** For [O-][Cl+2]([O-])O, which outcome is on record?
**A.** inactive

**Q.** Which AC50 does the source give for CCCCCCCCc1ccc(O)cc1 here?
**A.** 24.4 µM (active)

**Q.** With BrCCBr as the compound, how does the outcome read?
**A.** inactive

**Q.** With Cc1ccccc1N as the compound, how does the AC50 read?
**A.** 0.893 µM (active)

**Q.** And the outcome?
**A.** inactive

**Q.** For CC(C)(c1ccc(OCC2CO2)cc1)c1ccc(OCC2CO2)cc1 (centres undefined), which AC50 is on record?
**A.** 82.5 µM (active)

**Q.** With C=CCc1ccc(OC)cc1 as the compound, how does the outcome read?
**A.** inactive

**Q.** For c1cc[c]([Hg][c]2ccccc2)cc1, which AC50 is on record?
**A.** 36.3 µM (active)

**Q.** With O=C(Cl)c1ccc(Cl)cc1 as the compound, how does the outcome read?
**A.** inactive

**Q.** Which outcome does the source give for COc1ccccc1OC here?
**A.** inactive

**Q.** With C[C@@H]1C[C@@H]([C@H](O)CC2CC(=O)NC(=O)C2)C(=O)[C@@H](C)C1 as the compound, how does the AC50 read?
**A.** 522 nM (active) and 1.49 µM (active)

**Q.** For CCN1CCC2(CC1)COc1cc3c(cc12)N(C(=O)c1ccc(-c2ccc(-c4nnc(C)o4)cc2C)cc1)CC3, which AC50 is on record?
**A.** 8.01 µM (active)

**Q.** With CCCCP(CCCC)CCCC as the compound, how does the AC50 read?
**A.** 27.9 µM (active)

**Q.** Which AC50 does the source give for O=C1C(Cl)=C(Cl)C(=O)c2ccccc21 here?
**A.** 16.7 µM (active)

**Q.** Which outcome does the source give for O=[N+]([O-])c1ccc2c3c(cccc13)CC2 here?
**A.** inactive

**Q.** Which outcome does the source give for COP(=S)(OC)Oc1ccc(S(=O)(=O)N(C)C)cc1 here?
**A.** inactive

**Q.** For N#Cc1ccccn1, which outcome is on record?
**A.** inactive

**Q.** With COP(=S)(OC)Oc1cc(Cl)c(Br)cc1Cl as the compound, how does the AC50 read?
**A.** 92.6 µM (active)

**Q.** Which outcome does the source give for CN(CCCC(=O)c1cccnc1)N=O here?
**A.** inactive

**Q.** With CCOC(=O)CP(=O)(OCC)OCC as the compound, how does the AC50 read?
**A.** 36.8 µM (active)

**Q.** For COC(=O)Cc1ccccc1, which AC50 is on record?
**A.** 30.7 µM (active)

**Q.** For CCC1(c2ccc(N)cc2)CCC(=O)NC1=O (centres undefined), which outcome is on record?
**A.** inactive

**Q.** Which outcome does the source give for CC(=O)c1cc(C(C)(C)C)cc2c1CCC2(C)C here?
**A.** inactive

**Q.** For N#CCCO, which AC50 is on record?
**A.** 22 µM (active)

**Q.** With C[C@H]1O[C@@H](O[C@H]2[C@@H](O)C[C@H](O[C@H]3[C@@H](O)C[C@H](O[C@H]4CC[C@@]5(C)[C@H](CC[C@@H]6[C@@H]5CC[C@]5(C)[C@@H](C7=CC(=O)OC7)CC[C@]65O)C4)O[C@@H]3C)O[C@@H]2C)C[C@H](O)[C@@H]1O as the compound, how does the AC50 read?
**A.** 0.159 µM (active)

**Q.** For CC(C)C1CCC(Cc2ccc(Cl)cc2)C1(O)Cn1cncn1 (centres undefined), which AC50 is on record?
**A.** 19.9 µM (active)

**Q.** Which outcome does the source give for O=C(O)C(Cl)(Cl)Cl here?
**A.** inactive

**Q.** With CCOC(=O)/C=C(C)/C=C/C[C@@H](C)CCCC(C)C as the compound, how does the AC50 read?
**A.** 87.8 µM (active)

**Q.** Which AC50 does the source give for O=C(c1ccccc1)C(Cl)Cl here?
**A.** 22.6 µM (active)
